Measurements as given in PubChem BioAssay (EPA / NIEHS).
The source made the active and inactive calls. Rule for the calls: active = hit-call score of the fitted dose curve at least 0.9, where 1 is the maximum; inactive = score below 0.9.

Experiments:
Settings in all cases: mRNA level, 48 h; actives raise or lower the signal
MYC, MYC (gene 4609) = assay: LTEA_HepaRG_MYC: Life Technologies and Expression Analysis (LTEA) Assay for MYC using HepaRG (AID 2283518)
Method in brief: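 MYC transcript changes, up or down relative to 0.5% DMSO, from TaqMan qRT-PCR normalized to three housekeeping genes. Human HepaRG cultures received chemicals for 48 h at eight half-log concentrations up to 100 uM, in duplicate.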

[1] = read-out: matrix metalloproteinase-3 (MMP3), MMP3 (gene 4314); assay: LTEA_HepaRG_MMP3: Life Technologies and Expression Analysis (LTEA) Assay for matrix metalloproteinase-3 (MMP3) using HepaRG (AID 2283519)
Method in brief: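 HepaRG cells (~100,000/well) in serum-free induction medium were dosed in duplicate for 48 h with an 8-point half-log series from 100 uM, 0.5% DMSO. MMP3 mRNA was quantified by Fluidigm TaqMan qRT-PCR, normalized to three housekeeping genes.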

[2] = read-out: Paternally Expressed 10 (PEG10), PEG10 (gene 23089); assay: LTEA_HepaRG_PEG10: Life Technologies and Expression Analysis (LTEA) Assay for Paternally Expressed 10 (PEG10) using HepaRG (AID 2283520)
Method in brief: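 Differentiated HepaRG cells, plated 48 h then switched to serum-free induction medium, were exposed in duplicate for 48 h to eight half-log concentrations topping at 100 uM in 0.5% DMSO. PEG10 mRNA was quantified by TaqMan qRT-PCR, normalised to ACTB, GAPDH and POLR2A.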

[3] = read-out: Protein phosphatase 2A (PPP2R4), PTPA (gene 5524); assay: LTEA_HepaRG_PPP2R4: Life Technologies and Expression Analysis (LTEA) Assay for Protein phosphatase 2A (PPP2R4) using HepaRG (AID 2283522)
Method in brief: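 Differentiated HepaRG cells in serum-free induction medium were exposed in duplicate for 48 h to eight concentrations, top 100 uM with half-log dilutions, in 0.5% DMSO. PPP2R4 mRNA was quantified by TaqMan qRT-PCR, normalized to ACTB, GAPDH and POLR2A.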

[4] = read-out: Phosphatase and tensin (PTEN), PTEN (gene 5728); assay: LTEA_HepaRG_PTEN: Life Technologies and Expression Analysis (LTEA) Assay for Phosphatase and tensin (PTEN) using HepaRG (AID 2283523)
Method in brief: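 HepaRG cells, 48 h after plating, exposed in duplicate for 48 h in serum-free induction medium to 8 half-log concentrations up to 100 uM (0.5% DMSO). PTEN mRNA by qRT-PCR, normalized to ACTB, GAPDH, POLR2A; bidirectional fit versus DMSO.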

[5] = read-out: solute carrier (SLC22A1), SLC22A1 (gene 6580); assay: LTEA_HepaRG_SLC22A1: Life Technologies and Expression Analysis (LTEA) Assay for solute carrier (SLC22A1) using HepaRG (AID 2283524)
Method in brief: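 Differentiated human HepaRG cells in serum-free induction medium, exposed 48 h in duplicate to 8-point half-log series from 100 µM top in 0.5% DMSO. SLC22A1 mRNA by TaqMan qRT-PCR normalized to ACTB, GAPDH, POLR2A; bidirectional fit versus DMSO.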

[6] = read-out: Pyruvate Dehydrogenase Kinase 4 (PDK4), PDK4 (gene 5166); assay: LTEA_HepaRG_PDK4: Life Technologies and Expression Analysis (LTEA) Assay for Pyruvate Dehydrogenase Kinase 4 (PDK4) using HepaRG (AID 2283525)
Method in brief: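 HepaRG cells plated 48 h, then switched to serum-free induction medium and exposed in duplicate for 48 h to 8 half-log concentrations from 100 uM in 0.5% DMSO. PDK4 mRNA measured by qRT-PCR, normalized to ACTB, GAPDH and POLR2A; bidirectional fit versus DMSO.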

[7] = read-out: NAD(P)H dehydrogenase [quinone] 1 (NQO1), NQO1 (gene 1728); assay: LTEA_HepaRG_NQO1: Life Technologies and Expression Analysis (LTEA) Assay for NAD(P)H dehydrogenase [quinone] 1 (NQO1) using HepaRG (AID 2283526)
Method in brief: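 Differentiated HepaRG cells, plated 48 h and then switched to serum-free induction medium, were exposed in duplicate for 48 h to 8-point half-log concentrations up to 100 uM in 0.5% DMSO. mRNA measured by qRT-PCR, normalized to ACTB, GAPDH, POLR2A; bidirectional fit versus DMSO.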

[8] = read-out: Nuclear factor erythroid 2-related factor 2 (Homo sapiens) (UniProt Q16236); assay: LTEA_HepaRG_NFE2L2: Life Technologies and Expression Analysis (LTEA) Assay for Nuclear factor erythroid 2-related factor 2 (NFE2L2) Transcription Factor using HepaRG (AID 2283527)
Method in brief: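 Differentiated human HepaRG cells, serum-free induction medium, exposed 48 h in duplicate to eight half-log concentrations up to 100 uM in 0.5% DMSO. NFE2L2 mRNA by Fluidigm TaqMan qRT-PCR, normalised to ACTB, GAPDH, POLR2A; bidirectional change versus DMSO.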

[9] = read-out: succinate dehydrogenase complex iron sulfur subunit B (SDHB), SDHB (gene 6390); assay: LTEA_HepaRG_SDHB: Life Technologies and Expression Analysis (LTEA) Assay for succinate dehydrogenase complex iron sulfur subunit B (SDHB) using HepaRG (AID 2283528)
Method in brief: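 SDHB transcript level read by TaqMan qRT-PCR, housekeeping-normalised (ACTB, GAPDH, POLR2A), after 48 h chemical treatment of plated HepaRG cells; eight concentrations top 100 uM, half-log steps, 0.5% DMSO, duplicates; fitted both directions against DMSO.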

[10] = read-out: Signal transducer and activator of transcription 3 (Homo sapiens) (UniProt P40763); assay: LTEA_HepaRG_STAT3: Life Technologies and Expression Analysis (LTEA) Assay for Signal transducer and activator of transcription (STAT3) using HepaRG (AID 2283529)
Method in brief: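 Differentiated HepaRG cells, serum-free induction medium, dosed 48 h in duplicate, 8 half-log concentrations from 100 uM in 0.5% DMSO. STAT3 mRNA by qRT-PCR, normalised to ACTB, GAPDH, POLR2A; bidirectional fit versus DMSO.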

[11] = read-out: solute carrier (SLCO1B1), SLCO1B1 (gene 10599); assay: LTEA_HepaRG_SLCO1B1: Life Technologies and Expression Analysis (LTEA) Assay for solute carrier (SLCO1B1) using HepaRG (AID 2283530)
Method in brief: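 SLCO1B1 transcript levels were quantified by TaqMan qRT-PCR using three housekeeping genes for normalization. This followed 48 h chemical exposure (100 uM top, half-log, 8 points, 0.5% DMSO) of HepaRG liver cells, with gain or loss fitted relative to DMSO.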

[12] = read-out: sulfotransferase 2A1 (SULT2A1), SULT2A1 (gene 6822); assay: LTEA_HepaRG_SULT2A1: Life Technologies and Expression Analysis (LTEA) Assay for sulfotransferase 2A1 (SULT2A1) using HepaRG (AID 2283531)
Method in brief: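 Expression change of SULT2A1, by qRT-PCR with three housekeeping-gene normalization, was scored bidirectionally versus DMSO. Cells: differentiated HepaRG, dosed in duplicate for 48 h across 8 points, highest 100 µM, half-log dilution, 0.5% DMSO.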

[13] = read-out: Transforming Growth Factor (TGFA), TGFA (gene 7039); assay: LTEA_HepaRG_TGFA: Life Technologies and Expression Analysis (LTEA) Assay for Transforming Growth Factor (TGFA) using HepaRG (AID 2283532)
Method in brief: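 Differentiated HepaRG cells exposed 48 hours in serum-free induction medium, 0.5% DMSO vehicle, 8-point half-log series from 100 uM, in duplicate. TGFA mRNA by TaqMan qRT-PCR, normalised to ACTB, GAPDH, POLR2A; bidirectional fit versus DMSO.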

[14] = read-out: Transforming Growth Factor (TGFB1), TGFB1 (gene 7040); assay: LTEA_HepaRG_TGFB1: Life Technologies and Expression Analysis (LTEA) Assay for Transforming Growth Factor (TGFB1) Transporter using HepaRG (AID 2283533)
Method in brief: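 TGFB1 transcript measured by qRT-PCR with normalisation to three housekeeping genes (ACTB, GAPDH, POLR2A); human HepaRG line treated in duplicate for 48 hr with an 8-point series topping at 100 uM, 0.5% DMSO vehicle, bidirectionally fitted.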

TIMP1, TIMP1 (gene 7076) = assay: LTEA_HepaRG_TIMP1: Life Technologies and Expression Analysis (LTEA) Assay for TIMP1 using HepaRG (AID 2283534)
Method in brief: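 Bidirectional change in TIMP1 transcript versus 0.5% DMSO, measured by TaqMan qRT-PCR with three housekeeping genes for normalization. HepaRG human liver cells dosed 48 h in duplicate, top concentration 100 uM with half-log dilutions.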

[15] = read-out: Tumor necrosis factor receptor 1 (TNFRSF1A), TNFRSF1A (gene 7132); assay: LTEA_HepaRG_TNFRSF1A: Life Technologies and Expression Analysis (LTEA) Assay for Tumor necrosis factor receptor 1 (TNFRSF1A) using HepaRG (AID 2283535)
Method in brief: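 mRNA measured by qRT-PCR (TaqMan, Fluidigm arrays) against ACTB/GAPDH/POLR2A housekeepers after 48 h chemical exposure of HepaRG cells. Top concentration 100 uM, half-log 8-point series, duplicates; vehicle 0.5% DMSO, both fit directions.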

[16] = read-out: Thyroid Hormone Responsive (THRSP), THRSP (gene 7069); assay: LTEA_HepaRG_THRSP: Life Technologies and Expression Analysis (LTEA) Assay for Thyroid Hormone Responsive (THRSP) using HepaRG (AID 2283536)
Method in brief: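 Differentiated HepaRG cells treated 48 h in serum-free induction medium with 8 half-log concentrations up to 100 uM (0.5% DMSO), duplicates. THRSP mRNA by TaqMan qRT-PCR normalised to ACTB, GAPDH, POLR2A; bidirectional fit versus DMSO.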

[17] = read-out: Nuclear factor NF-kappa-B p105 subunit (Homo sapiens) (UniProt P19838); assay: LTEA_HepaRG_NFKB1: Life Technologies and Expression Analysis (LTEA) Assay for Nuclear Factor Kappa B Subunit 1 (NFKB1) using HepaRG (AID 2283521)
Method in brief: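 NFKB1 transcript was measured by TaqMan qRT-PCR on Fluidigm arrays, normalised to three housekeeping genes and fitted in both directions against 0.5% DMSO. HepaRG cells were dosed in duplicate for 48 h in serum-free induction medium, eight half-log steps from 100 uM.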

Measured: AC50

Signal transducer and activator of transcription 3 (Homo sapiens), sequence (P40763 whole entry, looked up): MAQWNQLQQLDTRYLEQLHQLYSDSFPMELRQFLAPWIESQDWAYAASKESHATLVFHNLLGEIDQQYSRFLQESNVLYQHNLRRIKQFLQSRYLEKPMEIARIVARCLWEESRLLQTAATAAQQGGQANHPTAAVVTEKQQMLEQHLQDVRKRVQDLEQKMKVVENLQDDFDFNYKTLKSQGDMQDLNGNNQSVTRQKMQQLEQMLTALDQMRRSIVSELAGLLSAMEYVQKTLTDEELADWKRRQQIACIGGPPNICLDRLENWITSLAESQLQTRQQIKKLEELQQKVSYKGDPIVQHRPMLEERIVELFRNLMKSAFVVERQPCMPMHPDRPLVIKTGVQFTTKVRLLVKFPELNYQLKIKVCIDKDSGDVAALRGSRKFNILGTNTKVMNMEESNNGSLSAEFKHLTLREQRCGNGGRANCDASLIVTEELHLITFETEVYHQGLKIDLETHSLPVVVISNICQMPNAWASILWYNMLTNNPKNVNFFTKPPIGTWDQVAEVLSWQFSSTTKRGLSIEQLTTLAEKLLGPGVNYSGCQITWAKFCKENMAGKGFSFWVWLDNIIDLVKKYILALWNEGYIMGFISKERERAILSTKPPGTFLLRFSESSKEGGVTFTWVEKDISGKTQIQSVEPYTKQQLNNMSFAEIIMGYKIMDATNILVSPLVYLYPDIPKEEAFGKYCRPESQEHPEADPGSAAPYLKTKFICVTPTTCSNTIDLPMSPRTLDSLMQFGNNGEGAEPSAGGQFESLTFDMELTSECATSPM
Nuclear factor erythroid 2-related factor 2 (Homo sapiens), sequence (Q16236 whole entry, looked up): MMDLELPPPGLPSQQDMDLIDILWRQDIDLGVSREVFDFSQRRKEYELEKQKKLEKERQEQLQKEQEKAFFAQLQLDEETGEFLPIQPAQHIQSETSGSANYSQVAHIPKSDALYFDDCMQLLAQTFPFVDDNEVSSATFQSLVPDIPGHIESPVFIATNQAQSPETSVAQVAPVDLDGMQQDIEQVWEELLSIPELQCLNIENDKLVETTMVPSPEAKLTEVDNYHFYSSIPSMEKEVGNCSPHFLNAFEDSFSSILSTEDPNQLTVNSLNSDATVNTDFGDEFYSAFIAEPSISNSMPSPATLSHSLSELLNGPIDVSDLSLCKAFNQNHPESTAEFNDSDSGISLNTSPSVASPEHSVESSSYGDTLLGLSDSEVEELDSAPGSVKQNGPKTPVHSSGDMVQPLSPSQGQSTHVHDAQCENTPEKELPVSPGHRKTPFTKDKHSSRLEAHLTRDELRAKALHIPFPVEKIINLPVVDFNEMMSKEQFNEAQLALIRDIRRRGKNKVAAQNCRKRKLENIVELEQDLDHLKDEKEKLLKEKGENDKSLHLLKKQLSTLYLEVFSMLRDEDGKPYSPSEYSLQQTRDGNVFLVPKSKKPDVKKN
Nuclear factor NF-kappa-B p105 subunit (Homo sapiens), sequence (P19838 whole entry, looked up): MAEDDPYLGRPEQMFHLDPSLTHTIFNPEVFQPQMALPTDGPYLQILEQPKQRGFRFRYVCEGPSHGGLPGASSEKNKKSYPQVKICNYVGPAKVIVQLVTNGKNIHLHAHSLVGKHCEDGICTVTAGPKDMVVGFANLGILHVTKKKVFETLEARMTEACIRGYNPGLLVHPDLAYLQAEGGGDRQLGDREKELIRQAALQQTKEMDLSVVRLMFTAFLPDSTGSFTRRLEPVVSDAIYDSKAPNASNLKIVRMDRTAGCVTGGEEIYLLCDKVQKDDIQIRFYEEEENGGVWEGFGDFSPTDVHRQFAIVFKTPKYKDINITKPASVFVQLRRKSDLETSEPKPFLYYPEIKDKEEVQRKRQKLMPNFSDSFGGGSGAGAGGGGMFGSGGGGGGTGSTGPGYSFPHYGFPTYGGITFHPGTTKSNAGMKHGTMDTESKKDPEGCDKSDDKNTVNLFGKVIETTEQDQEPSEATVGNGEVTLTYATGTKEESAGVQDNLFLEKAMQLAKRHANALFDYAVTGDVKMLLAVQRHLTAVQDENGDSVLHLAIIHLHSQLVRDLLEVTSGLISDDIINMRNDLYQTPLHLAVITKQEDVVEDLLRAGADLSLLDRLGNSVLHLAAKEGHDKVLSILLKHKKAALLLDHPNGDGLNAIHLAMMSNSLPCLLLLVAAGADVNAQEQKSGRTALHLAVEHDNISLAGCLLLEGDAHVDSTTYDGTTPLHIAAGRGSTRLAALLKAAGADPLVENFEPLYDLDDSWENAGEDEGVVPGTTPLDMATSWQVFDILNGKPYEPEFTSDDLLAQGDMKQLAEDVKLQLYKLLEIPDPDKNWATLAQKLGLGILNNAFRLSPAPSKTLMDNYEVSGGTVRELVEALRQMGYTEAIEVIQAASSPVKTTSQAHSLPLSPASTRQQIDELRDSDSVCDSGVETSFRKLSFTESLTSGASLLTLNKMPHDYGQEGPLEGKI

Oc1ccc(Cl)cc1Cl
not listed: [17]
inactive: all other assays above

C[C@]12CCC(=O)C=C1CC[C@@H]1[C@@H]2CC[C@@]2(C)[C@H]1CC[C@]2(C)O
active: [1] 0.948 µM | [2] 2.07 µM | [5] 45.8 µM | [6] 45.8 µM | [14] 45.8 µM | [15] 45.8 µM | [16] 0.81 µM
not listed: MYC, MYC (gene 4609) | [9] | [17]
inactive: all other assays above

C1CC2OC2CC1C1CO1 (stereo not drawn)
not listed: MYC, MYC (gene 4609) | [9]
inactive: all other assays above

CO/C=C(/C(=O)OC)c1ccccc1COc1cccc(C(F)(F)F)n1
inactive: [17] | [3] | [4] | [6] | [7] | [14]
active: [1] 23.9 µM | [5] 5.3 µM | [8] 21.6 µM | [10] 3.4 µM | [11] 8.29 µM | [12] 21.5 µM | [13] 10.6 µM | TIMP1, TIMP1 (gene 7076) 26.8 µM | [15] 4.97 µM | [16] 7.31 µM

Cc1cc(-c2ccc(N)c(C)c2)ccc1N
active: [2] 33.7 µM | [5] 50 µM | [6] 9.92 µM
not listed: MYC, MYC (gene 4609) | [9] | [17]
inactive: all other assays above

O=C(O)C(F)(F)C(F)(F)C(F)(F)C(F)(F)C(F)(F)F
active: [6] 14.9 µM | [11] 9.92 µM
not listed: MYC, MYC (gene 4609) | [17]
inactive: all other assays above

O=C(O)C(F)(F)C(F)(F)C(F)(F)C(F)(F)C(F)(F)C(F)(F)C(F)(F)C(F)(F)F
active: [5] 86.1 µM | [6] 32.8 µM | [8] 74.9 µM | [11] 90.8 µM | [12] 77.4 µM | [13] 67.1 µM | [14] 73.5 µM | [16] 58.6 µM
not listed: MYC, MYC (gene 4609) | [9] | [17]
inactive: all other assays above

COS(=O)(=O)OC
not listed: MYC, MYC (gene 4609) | [9] | [11]
inactive: all other assays above

CC(C)(c1ccccc1)c1ccc(O)cc1
active: [2] 84.7 µM | [5] 50 µM | [16] 78.2 µM
not listed: MYC, MYC (gene 4609)
inactive: all other assays above

Oc1ccc(C(c2ccc(O)cc2)(C(F)(F)F)C(F)(F)F)cc1
active: [1] 76.6 µM | [3] 89 µM | [5] 71.9 µM | [7] 78.9 µM | [12] 88.4 µM | [13] 82.4 µM | [14] 76.5 µM
not listed: MYC, MYC (gene 4609) | [9]
inactive: all other assays above

C=CC(=O)NCNC(=O)C=C
active: [5] 30.6 µM
not listed: MYC, MYC (gene 4609) | [9]
inactive: all other assays above

CC(C)C(=O)OCC(C)(C)C(OC(=O)C(C)C)C(C)C (stereo not drawn)
not listed: MYC, MYC (gene 4609) | [9]
inactive: all other assays above

CCCN(CCC)N=O
not listed: MYC, MYC (gene 4609) | [9]
inactive: all other assays above

ClC1=C(Cl)[C@]2(Cl)[C@@H]3[C@@H]4C[C@@H]([C@H]5O[C@@H]45)[C@@H]3[C@@]1(Cl)C2(Cl)Cl
active: [4] 0.0333 µM | [5] 50 µM | [6] 0.00905 µM | [8] 0.0292 µM | [10] 0.0319 µM | [16] 50 µM
not listed: MYC, MYC (gene 4609)
inactive: all other assays above

Nn1cnnc1
not listed: MYC, MYC (gene 4609) | [9]
inactive: all other assays above
